Assay outcomes (PubChem BioAssay)
G9a block: inhibitors of human histone lysine methyltransferase G9a; Potency, µM (top dose mostly 102 µM), without a hit: at the highest dose activity, negative = inhibition, actives largely listed as inhibitors; G9a H3K9 monomethylation, AlphaScreen, 2 h; actives 8.8% (n = 350,000); Q96KQ7; note: potency is the fitted concentration of half-maximal effect; % is set by controls: 0 for no effect and ±100 for the full control effect; nearly all actives have a fitted effect of over 75% in size
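Compounds were preincubated with 20 nM G9a for 15 min, after which biotinylated H3K9 peptide (500 nM) and SAM (20 uM) started a 2 h room-temperature reaction. Monomethylated product was quantified by antibody-based AlphaScreen chemiluminescence.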
HP1b binding inh: HP1-beta chromodomain-methylated histone interaction inhibition; AlphaScreen HP1-beta / biotin-H3K9me3 peptide binding; Potency, µM (top dose mostly 114 µM), without a hit: top-dose activity change, negative = inhibition, actives largely listed as inhibitors; actives 0.56% (n = 390,000); note: potency is the fitted concentration of half-maximal effect; nearly all actives have a fitted effect of over 70% in size
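Compound inhibition of the preformed complex between 50 nM HP1-beta and 50 nM biotinylated H3K9me3 peptide was read by AlphaScreen. Buffer was PBS pH 7.4 with 0.01% Tween-20. Incubations ran 30 min at room temperature, with 10 ug/mL donor/acceptor beads.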
BAZ2B inh: blocks human BAZ2B; Q9UIF8; AlphaScreen BAZ2B-H3K14Ac peptide displacement; Potency, µM (doses to about 114 µM), inactives show at the highest dose activity change, negative = inhibition, hits mostly inhibitors; actives 4.4% (n = 360,000); note: potency is the fitted concentration of half-maximal effect; % is set by controls: 0 for no effect and ±100 for the full control effect; nearly all actives have a fitted effect of over 60% in size
Target sequence (Q9UIF8 whole entry, looked up): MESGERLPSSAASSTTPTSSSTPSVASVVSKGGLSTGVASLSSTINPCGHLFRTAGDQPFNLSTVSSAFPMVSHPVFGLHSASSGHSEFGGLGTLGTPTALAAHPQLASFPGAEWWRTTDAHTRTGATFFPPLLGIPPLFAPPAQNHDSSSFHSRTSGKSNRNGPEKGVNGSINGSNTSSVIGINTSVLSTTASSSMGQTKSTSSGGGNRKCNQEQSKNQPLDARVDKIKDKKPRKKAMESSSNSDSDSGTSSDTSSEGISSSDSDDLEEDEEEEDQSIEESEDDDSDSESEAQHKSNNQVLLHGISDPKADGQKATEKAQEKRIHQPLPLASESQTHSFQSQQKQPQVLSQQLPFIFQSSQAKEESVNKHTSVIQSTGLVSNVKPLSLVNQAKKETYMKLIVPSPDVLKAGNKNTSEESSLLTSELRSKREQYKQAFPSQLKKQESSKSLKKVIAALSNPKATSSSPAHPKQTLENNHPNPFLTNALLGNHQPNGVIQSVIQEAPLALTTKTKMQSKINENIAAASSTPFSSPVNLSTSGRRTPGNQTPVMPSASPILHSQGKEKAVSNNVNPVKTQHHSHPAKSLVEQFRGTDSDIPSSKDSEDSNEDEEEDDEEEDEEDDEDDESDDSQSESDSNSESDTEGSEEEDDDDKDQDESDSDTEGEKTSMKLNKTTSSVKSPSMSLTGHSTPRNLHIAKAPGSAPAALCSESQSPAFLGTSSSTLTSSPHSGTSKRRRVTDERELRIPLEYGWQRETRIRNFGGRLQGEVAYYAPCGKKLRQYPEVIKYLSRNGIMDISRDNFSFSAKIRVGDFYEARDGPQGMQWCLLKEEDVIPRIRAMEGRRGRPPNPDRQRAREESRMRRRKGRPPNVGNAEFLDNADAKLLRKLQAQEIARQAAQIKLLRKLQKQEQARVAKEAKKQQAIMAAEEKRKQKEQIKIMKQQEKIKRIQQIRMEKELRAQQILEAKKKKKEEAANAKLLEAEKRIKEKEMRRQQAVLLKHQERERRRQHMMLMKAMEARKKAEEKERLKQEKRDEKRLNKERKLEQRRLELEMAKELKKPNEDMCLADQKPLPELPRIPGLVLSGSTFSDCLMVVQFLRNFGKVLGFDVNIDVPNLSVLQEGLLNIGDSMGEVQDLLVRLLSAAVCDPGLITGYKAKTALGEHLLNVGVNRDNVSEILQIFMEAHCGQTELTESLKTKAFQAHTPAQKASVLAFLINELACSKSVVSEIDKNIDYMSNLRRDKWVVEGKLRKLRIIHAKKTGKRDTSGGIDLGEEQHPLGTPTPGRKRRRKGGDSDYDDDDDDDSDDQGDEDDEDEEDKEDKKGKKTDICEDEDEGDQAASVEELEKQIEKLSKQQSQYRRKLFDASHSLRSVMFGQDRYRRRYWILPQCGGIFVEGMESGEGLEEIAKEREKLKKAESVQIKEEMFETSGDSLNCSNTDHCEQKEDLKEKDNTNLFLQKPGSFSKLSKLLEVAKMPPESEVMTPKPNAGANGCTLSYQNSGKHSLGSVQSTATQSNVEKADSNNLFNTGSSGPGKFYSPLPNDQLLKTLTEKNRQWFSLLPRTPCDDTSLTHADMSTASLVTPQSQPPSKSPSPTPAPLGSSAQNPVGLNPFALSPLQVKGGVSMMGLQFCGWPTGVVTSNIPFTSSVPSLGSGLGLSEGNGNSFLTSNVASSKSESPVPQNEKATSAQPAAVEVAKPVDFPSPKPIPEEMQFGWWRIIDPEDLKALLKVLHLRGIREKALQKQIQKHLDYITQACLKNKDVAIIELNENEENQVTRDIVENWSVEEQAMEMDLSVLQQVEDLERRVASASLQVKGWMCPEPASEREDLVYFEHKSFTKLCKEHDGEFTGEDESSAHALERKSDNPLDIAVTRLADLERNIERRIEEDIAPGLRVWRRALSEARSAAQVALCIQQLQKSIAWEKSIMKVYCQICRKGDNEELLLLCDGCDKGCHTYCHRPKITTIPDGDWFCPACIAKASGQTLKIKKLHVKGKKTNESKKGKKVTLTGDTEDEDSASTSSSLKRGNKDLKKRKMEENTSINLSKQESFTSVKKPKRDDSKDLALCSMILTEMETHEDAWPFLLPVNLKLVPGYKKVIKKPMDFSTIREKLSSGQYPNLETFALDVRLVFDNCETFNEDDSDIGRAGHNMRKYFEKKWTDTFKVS
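Protein-peptide AlphaScreen: BAZ2B 50 nM, b-H3K14Ac 50 nM, 1x PBS pH 7.4 + 0.01% Tween-20. Preincubation 30 min RT; cpd 30 min RT (top 110 uM); beads 20 min RT, light-protected.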
JMJD2A Tudor: inhibitors of human JMJD2A Tudor domain | actives 4.4% (n = 390,000) | O75164 | Potency, µM (highest dose often 114 µM), inactives show at the highest dose activity change, negative = inhibition, most hits filed as inhibitors | AlphaScreen JMJD2A-Tudor / H3K4me3 peptide binding; note: potency is the fitted concentration of half-maximal effect; % is set by controls: 0 for no effect and ±100 for the full control effect; nearly all actives have a fitted effect of over 50% in size
CtBP-E1A inh: CtBP/E1A binding inhibition. AID 651724. activity change, % (test concentration not listed). actives 0.49% (n = 340,000). AlphaScreen GST-E1A/His-CtBP binding, 1536-well; hits give low values; in the data active = activity change below about -65%; inconclusive = mostly about -30% to -63%; note: % is set by controls: 0 for no effect and ±100 for the full control effect
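GST-E1A and His-tagged CtBP (125 nM each as 5X stock) were preincubated with pin-transferred compound for 2 h at 37 °C in the dark, then glutathione donor and nickel acceptor beads were added for 1 h before AlphaScreen reading.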
Six1-Eya2 blk: blocks human Six1 binding to Eya2; Q15475+O00167; AID 651725; actives 0.56% (n = 360,000); activity change, % (concentration not given with the values); AlphaScreen GST-Six1/His-Eya2 binding, biochemical; hits give low values; in the data active = activity change below about -65%; inconclusive = mostly about -30% to -63%; note: % is set by controls: 0 for no effect and ±100 for the full control effect
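Compounds are tested against tagged Six1 and Eya2 proteins bridged by glutathione donor and nickel acceptor beads; after a one-hour incubation at 37 °C without light, AlphaScreen emission is recorded.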
An asterisk follows results filed as active; ? = inconclusive; . = not tested or not shown; [ ] = remark or other dose. The list is not random: actives were taken first. Their share in the collection is about 10%. Unless noted, calls come from the whole dose curve; as a rule, active = well fitted inhibition curve with a large enough effect; inconclusive = small, poorly fitted or top-dose-only effect; inactive = no such curve, though single readings can be large or run the other way.

SMILES	G9a block	HP1b binding inh	BAZ2B inh	JMJD2A Tudor	CtBP-E1A inh	Six1-Eya2 blk
Cc1cnc(NC(=O)COc2ccccc2Cl)s1	56.2µM*	9.9%	1.2%	-18.2%	2.7	-0.1
COc1ccc(C(C)(C)C)cc1NC(=S)NCCN1CCOCC1	44.7µM*	-12.7%	-12.6%	-18.5%	-0.4	0.3
Clc1ccc(-n2cccc2CN2CCc3c([nH]c4ccccc34)C2c2ccccn2)nc1 (centres undefined)	17.8µM*	-10.1%	25.1µM*	35.5µM*	-25.3	-0.8
CCN1CCN(C(=S)c2ccc(O)cc2)CC1	6.31µM*	-9.5%	-28.2%	-9.4%	.	1.5
CCOc1ccccc1-c1noc(CSc2nnc(-c3ccccc3)n2-c2cccc(C)c2)n1	-12.2%[59 µM]	59.4%	-17.6%	-15.6%	.	.
CCOC(=O)N1CCN(S(=O)(=O)c2ccc(C(=O)N(CCCN(C)C)c3nc4ccc(CC)cc4s3)cc2)CC1	?	7.8%	-35.6%	?	-22.7	-13.8
C=CCn1c(=O)c2ccccc2n2c(SCC(=O)N(C)C)nnc12	-0.3%	37.5%	-16.1%	-3.0%	-10.2	2.1
CSc1nnc(C)c(/C=C/Nc2ccc(C)cc2)n1	5.7%[59 µM]	9.9%	9.0%	-4.9%	-66.6*	-13.8
COc1ccc(CNC(=O)C2CCN(Cc3nc(-c4ccc(Cl)cc4)oc3C)CC2)cc1	1.4%[59 µM]	20.9%	-13.4%	-14.8%	.	.
CCOC(=O)C1CCCCN1Cc1cccc(Oc2ccccc2)c1 (centres undefined)	52.6%	107.3%	62.8%	65.1%	21.4	32.5
NC(=O)[C@@H]1CSSCCC(=O)N[C@@H](CCCCN=C(N)N)C(=O)NCC(=O)N[C@@H](CC(=O)O)C(=O)N[C@@H](Cc2c[nH]c3ccccc23)C(=O)N2CCC[C@H]2C(=O)N1	-30.1%[12.7 µM]	.	.	.	.	.
c1ccc(COc2cccc(CN3CCc4ccccc4C3)c2)cc1	.	21.1%	7.2%	56.2µM*	11.2	4.0
C=CCc1cccc([C@@H]2[C@@H](C)CC[C@H]3C(=O)N4[C@@H](c5cc(OC)c(OC)c(OC)c5)c5[nH]c6ccccc6c5C[C@H]4C(=O)N23)c1	50.1µM*	.	?	.	.	.
COC(=O)c1ccc(N/C(=N/S(=O)(=O)c2ccccc2)c2ccccc2)cc1	-2.9%	27.4%	-0.4%	-15.6%	-21.1	-17.0
COc1cccc(Nc2nc3ccccc3nc2NS(=O)(=O)c2cccs2)c1	1.7%[12.7 µM]	32.6%	-0.7%	89.1µM*	-7.1	8.5
COc1ccc2c3n([n+]([O-])c2c1)CCN=C3c1ccc(Cl)cc1	5.5%[2.33 µM]	18.6%	-27.8%	?	11.2	4.5
COc1cccc2c1cc1c(=O)n(CC(=O)NCc3ccc(N(C)C)cc3)nc(C)n12	-2.5%[59 µM]	32.6%	-13.3%	-9.5%	.	.
Cn1c(N)c(C(=O)COC(=O)Cc2ccsc2)c(=O)n(C)c1=O	44.7µM*	22.7%	31.9%	-8.2%	-7.5	6.7
CC(NC(=O)c1sc2cc([N+](=O)[O-])ccc2c1Cl)C(C)(C)C (centres undefined)	1.58µM*	6.31µM*	-15.8%	50.1µM*	-5.8	-14.0
Cc1ccc(CCCOC(=O)CN2CCCCC2)cc1	-3.6%	12.0%	-7.0%	-13.3%	13.7	0.6
CCOC(=S)SCc1cn2cccc(C)c2n1	31.6µM*	48.3%	-19.7%	-5.5%	-0.2	-0.7
Cc1ccc(N/N=C/c2c(C)c(C#N)c(=O)n(C)c2O)cc1C	0.794µM*	-19.7%	56.2µM*	11.2µM*	-18.1	-0.1
O=C(O)c1cc(S(=O)(=O)O)ccc1O	?	12.3%	?	?	9.6	11.6
Fc1ccccc1N1CCN(C2CCCN(Cc3ccccc3C(F)(F)F)C2)CC1 (centres undefined)	.	16.0%	-12.1%	-17.5%	-6.5	-4.3
Cc1nn(CC(=O)OC(C)C(=O)Nc2ccccc2[N+](=O)[O-])c(C)c1[N+](=O)[O-] (centres undefined)	79.4µM*	-6.5%	5.0%	-15.1%	4.6	1.1
SMILES	G9a block	HP1b binding inh	BAZ2B inh	JMJD2A Tudor	CtBP-E1A inh	Six1-Eya2 blk
CC1CCCN(S(=O)(=O)c2ccc(C(=O)Nc3nnc(C4CC4)o3)cc2)C1 (centres undefined)	41.9%	51.0%	35.5µM*	?	?	-22.4
CC(=O)Nc1ccc(NC(=O)c2nccnc2C(=O)O)cn1	20.5%	11.1%	50.1µM*	-9.1%	.	4.7
CCOC(=O)N1CCC2(CC1)OC(=O)C(C)=C2C(=O)NCc1cccc(OC)c1	13.4%[59 µM]	14.1%	1.1%	4.0%	.	.
O=C(O)CCc1ccc(-c2ccc(F)cc2)n1CC1CCCO1 (centres undefined)	?	7.4%	-5.7%	-24.1%	3.8	-0.8
CCCCSc1nc(C(=O)O)cc(=O)[nH]1	39.8µM*	39.7%	-1.9%	39.8µM*	4.3	4.9
C#CCOCCOCCOCCNc1nc(N2CCN(C(=O)CCCCCCCCCCNC(=O)[C@@H](CCC(=O)O)n3cc(CCCCCN)nn3)CC2)nc(N2CCN(C(=O)CCCCCCCCCCNC(=O)[C@H](CCCCN)n3cc(C[C@@H](C)CC)nn3)CC2)n1	-15.7%[2.33 µM]	-3.0%	?	56.2µM*	-7.4	-6.0
O=C(O)CSCC(=O)N1N=C2/C(=C/c3ccccc3)CCCC2C1c1ccccc1 (centres undefined)	50.1µM*	4.2%	-13.1%	-23.9%	-14.3	0.9
CCN(CC)c1ccc(C(=O)c2ccccc2C(=O)O)c(O)c1	-9.7%[59 µM]	39.5%	23.6%	-6.8%	8.5	-0.3
COc1ccc(N2CCN(c3oc(COc4ccccc4Cl)nc3C#N)CC2)cc1	10µM*	?	7.94µM*	?	?	?
Cc1ccc(C(=O)NCCn2ccc3ccccc32)cc1[N+](=O)[O-]	-44.0%	-15.2%	.	79.4µM*	4.2	-2.6
O=S(=O)(Nc1ccc2nc(C(F)(F)F)[nH]c2c1)c1ccccc1	-1.0%	37.4%	1.9%	-13.5%	8.2	1.7
CCCn1c(CCC(=O)Nc2ccc(C)c(Cl)c2)nc2cccnc21	-5.1%[59 µM]	15.8%	-6.7%	-20.2%	.	.
Cc1cc([N+](=O)[O-])ccc1NC(=O)CSc1nccn1C	28.5%[59 µM]	55.2%	3.8%	-9.3%	.	.
Cc1ccc(C)c(Nc2ccc3nonc3c2[N+](=O)[O-])c1	?	?	?	-35.8%	-3.5	-1.0
C=CCn1c(CCn2c3ccccc3c3ccccc32)n[nH]c1=S	?	15.4%	10.1%	-28.6%	-5.1	9.2
COc1ccc2[nH]c(N=Nc3ccccc3C)c(O)c2c1	12.6µM*	-12.4%	?	44.7µM*	-21.0	-0.6
Nc1ncnc2[nH]c(=S)[nH]c12	.	?	.	3.55µM*	-13.8	-18.4
CNC(=S)N(CCc1c(C)[nH]c2ccc(Cl)cc12)Cc1cccnc1	5.8%[2.33 µM]	-12.5%	70.8µM*	?	-9.7	-6.4
CC(=O)N(C1=C(N2CCOCC2)C(=O)c2ccccc2C1=O)c1ccc(C(=O)O)cc1	39.8µM*	37.3%	-37.4%	-20.4%	.	2.8
COc1ccc2[nH]c(C(=O)O)c(NS(=O)(=O)c3ccc(C)c(C)c3)c2c1	44.7µM*	49.5%	-32.5%	-19.2%	-15.4	-13.0
